PubChem BioAssay (NCI)
The panel holds about 79,000 compounds, 15% with a hit somewhere; the sample as a whole holds those more often. Active and inactive are the calls of the source. Rule as the data show it: active = growth inhibition above about 70%; inactive = the rest.

Key:
[1] = NCI Yeast Anticancer Drug Screen. Data for the rad52 strain (AID 147);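 also: 0% = growth of vehicle-treated control cultures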; settings: S. cerevisiae rad52 mutant growth inhibition, active compounds read high
How it was run: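 Measured: yeast growth inhibition. System: strain with a defined DNA damage repair alteration. Reference: vehicle-treated control cultures.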

[2] = NCI Yeast Anticancer Drug Screen. Data for the wt1 strain (AID 149);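 also: 0% = growth of vehicle-treated wt1 cultures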; settings: S. cerevisiae wt1 strain (SPY 50644) growth inhibition, active compounds read high
How it was run: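 Each compound is tested on wt1 yeast and the loss of growth versus vehicle gives the inhibition value.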

[3] = NCI Yeast Anticancer Drug Screen. Data for the rad50EPP+ strain (AID 151);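 also: 0% = growth of vehicle-treated control cultures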; settings: S. cerevisiae rad50 mutant strain, active compounds read high
How it was run: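 One strain with a rad50 alteration (rad50EPP+) was compound-treated, its growth then compared to that of vehicle controls.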

[4] = NCI Yeast Anticancer Drug Screen. Data for the rad50 strain (AID 155);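 also: 0% = growth of vehicle-only cultures of the same strain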; settings: S. cerevisiae rad50 strain growth inhibition, active compounds read high
How it was run: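 Vehicle-treated cultures provide the reference for the growth inhibition reported for compound-exposed, repair-deficient yeast.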

[5] = NCI Yeast Anticancer Drug Screen. Data for the mec2-1 strain (AID 157); settings: S. cerevisiae mec2-1 strain, active compounds read high
How it was run: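 Test agents were screened against the mec2-1 yeast strain, with defined DNA repair or cell cycle alteration. Growth was scored as inhibition against vehicle-only controls.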

[6] = NCI Yeast Anticancer Drug Screen. Data for the rad14 strain (AID 159);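 also: 0% = growth of vehicle-treated control cultures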; settings: S. cerevisiae rad14 strain growth inhibition, active compounds read high
How it was run: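 Inhibition of growth is reported for a repair-deficient yeast mutant following compound treatment, calculated relative to cultures that received vehicle.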

[7] = NCI Yeast Anticancer Drug Screen. Data for the sgs1 mgt1 strain (AID 161);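 also: 0% = growth of cultures given vehicle only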; settings: S. cerevisiae sgs1 mgt1 strain, active compounds read high
How it was run: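 Mutant yeast exposed to compound; growth scored against vehicle-only wells.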

[8] = NCI Yeast Anticancer Drug Screen. Data for the CLN2oe strain (AID 163);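 also: 0% = growth of vehicle-only control cultures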; settings: S. cerevisiae CLN2oe strain, active compounds read high
How it was run: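 Here, growth inhibition in a cell-cycle-altered yeast strain after compound exposure was quantified against vehicle control growth.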

[9] = NCI Yeast Anticancer Drug Screen. Data for the cln2 rad14 strain (AID 165);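 also: 0% = growth equal to vehicle treated cultures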; settings: S. cerevisiae cln2 rad14 strain, active compounds read high
How it was run: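 Growth of compound-exposed yeast (cln2 rad14 genotype) measured and expressed as inhibition relative to vehicle.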

[10] = NCI Yeast Anticancer Drug Screen. Data for the bub3 strain (AID 167); settings: S. cerevisiae bub3 mutant strain, active compounds read high
How it was run: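 Mutant yeast screening strain plus compound; vehicle-treated cultures serve as the 0% inhibition reference.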

[11] = NCI Yeast Anticancer Drug Screen. Data for the wt2 strain (AID 169); settings: S. cerevisiae wt2 strain growth inhibition, active compounds read high
How it was run: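 Genetically defined yeast strains from a DNA-repair/cell-cycle panel were used. Compound-exposed yeast growth was measured, and the inhibition was calculated relative to vehicle treatment.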

[12] = NCI Yeast Anticancer Drug Screen. Data for the mlh1 strain (AID 171);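 also: 0% = growth of vehicle-treated control cultures of the same strain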; settings: S. cerevisiae mlh1 strain growth inhibition, active compounds read high
How it was run: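 Here the genetically defined yeast mutant is grown with each compound, and the extent to which its growth falls below that of vehicle-exposed cells is reported.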

[13] = NCI Yeast Anticancer Drug Screen. Data for the sgs1 strain (AID 173);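 also: 0% = growth of vehicle-only control cultures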; settings: S. cerevisiae sgs1 mutant, active compounds read high
How it was run: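 Relative growth inhibition, referenced to vehicle, was determined in a yeast strain with a defined alteration affecting DNA damage repair or cell cycle control after compound exposure.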

[14] = NCI Yeast Anticancer Drug Screen. Data for the mlh1 rad18 strain (AID 175); settings: S. cerevisiae mlh1 rad18 strain growth inhibition, active compounds read high
How it was run: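 In this whole-cell yeast screen, a strain with altered DNA damage repair is challenged with compound, and its growth is measured against matched vehicle-treated controls.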

[15] = NCI Yeast Anticancer Drug Screen. Data for the rad18 strain (AID 177); settings: S. cerevisiae rad18 mutant growth inhibition, active compounds read high
How it was run: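 Screen uses a yeast strain with a defined lesion in DNA damage repair; compound effect is read as loss of growth compared to untreated vehicle cultures.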

[16] = at 5.0 µM (retest, dose inferred, filed as 0.5)
[17] = at 50.0 µM (retest, dose inferred, filed as 5.0)

Measured: growth inhibition

COC(=O)c1oc([N+](=O)[O-])c(Cl)c1Cl
active: [1]; at 1.2 µM 78% | [1]; at 11.0 µM 71% | [1]; at 33.0 µM 95% | [1]; at 100.0 µM 99% | [2]; at 33.0 µM 89% | [2]; at 100.0 µM 99% | [3]; at 1.2 µM 95% | [3]; at 3.7 µM 93% | [3]; at 11.0 µM 93% | [3]; at 33.0 µM 98% | [3]; at 100.0 µM 98% | [4]; at 1.2 µM 95% | [4]; at 3.7 µM 79% | [4]; at 11.0 µM 86% | [4]; at 33.0 µM 96% | [4]; [17] 99% | [4]; at 50.0 µM 97% | [4]; at 100.0 µM 98% | [5]; at 1.2 µM 94% | [5]; at 3.7 µM 70% | [5]; at 11.0 µM 73% | [5]; at 33.0 µM 99% | [5]; [17] 100% | [5]; at 50.0 µM 99.7% | [5]; at 100.0 µM 99% | [6]; at 1.2 µM 99% | [6]; at 3.7 µM 71% | [6]; at 11.0 µM 90% | [6]; at 33.0 µM 99% | [6]; at 100.0 µM 99% | [7]; [17] 99% | [7]; at 50.0 µM 99% | [8]; at 1.2 µM 98% | [8]; at 11.0 µM 79% | [8]; at 33.0 µM 92% | [8]; at 100.0 µM 99% | [9]; [17] 99% | [9]; at 50.0 µM 98.5% | [10]; at 1.2 µM 71% | [10]; at 33.0 µM 97% | [10]; [17] 100% | [10]; at 50.0 µM 99.2% | [10]; at 100.0 µM 98% | [11]; at 11.0 µM 74% | [11]; at 33.0 µM 99% | [11]; at 100.0 µM 99% | [12]; at 1.2 µM 77% | [12]; at 11.0 µM 78% | [12]; at 33.0 µM 99% | [12]; at 100.0 µM 99% | [13]; at 1.2 µM 82% | [13]; at 11.0 µM 78% | [13]; at 33.0 µM 96% | [13]; at 100.0 µM 96% | [14]; [17] 99% | [14]; at 50.0 µM 99.5% | [15]; at 1.2 µM 93% | [15]; at 3.7 µM 92% | [15]; at 11.0 µM 89% | [15]; at 33.0 µM 98% | [15]; at 100.0 µM 99%
inactive: [1]; at 3.7 µM 66% | [2]; at 1.2 µM 26% | [2]; at 3.7 µM 22% | [2]; at 11.0 µM 39% | [4]; [16] 21% | [5]; [16] 35% | [7]; [16] 36% | [8]; at 3.7 µM 45% | [9]; [16] 10% | [10]; at 3.7 µM 41% | [10]; [16] 47% | [10]; at 11.0 µM 34% | [11]; at 1.2 µM 64% | [11]; at 3.7 µM 51% | [12]; at 3.7 µM 62% | [13]; at 3.7 µM 57% | [14]; [16] 58%
